Laboratory results taken from PubChem BioAssay (NCI).
The panel holds about 83,000 compounds, 20% with a hit somewhere; the sample as a whole holds those more often.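 Method: cells in 96-well plates; compound added at one concentration; 48 h incubation; percent growth measured; values under 10 scored active.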 Calls of active or inactive are those of the source.

Experiments:
Experiment in all cases: NCI-60 one-dose screen, 48 h (100 = growth as untreated, 0 = no growth, -100 = all killed)
Details in all cases: 10 µM unless noted
HT29 colon = tested on: HT29 colon
SNB-75 CNS = tested on: SNB-75 CNS
SNB-19 CNS = tested on: SNB-19 CNS
PC-3 prostate = tested on: PC-3 prostate
SK-MEL-5 melanoma = tested on: SK-MEL-5 melanoma
UACC-62 melanoma = tested on: UACC-62 melanoma
LOX IMVI melanoma = tested on: LOX IMVI melanoma
SK-MEL-28 melanoma = tested on: SK-MEL-28 melanoma
SK-MEL-2 melanoma = tested on: SK-MEL-2 melanoma
EKVX NSCLC = tested on: EKVX NSCLC
UO-31 renal = tested on: UO-31 renal
TK-10 renal = tested on: TK-10 renal
CAKI-1 renal = tested on: CAKI-1 renal
A498 renal = tested on: A498 renal
CCRF-CEM leukemia = tested on: CCRF-CEM leukemia
MOLT-4 leukemia = tested on: MOLT-4 leukemia
SR leukemia = tested on: SR leukemia
SN12C renal = tested on: SN12C renal
U251 CNS = tested on: U251 CNS
ACHN renal = tested on: ACHN renal

Measured: growth

CC(C)COCC(CN(Cc1ccccc1)c1ccccc1)N1CCCC1 (stereo not drawn)
active: HT29 colon -24.5%
inactive: SNB-75 CNS 72.5% | SNB-19 CNS 79.1% | PC-3 prostate 41.9% | SK-MEL-5 melanoma 51.4% | UACC-62 melanoma 81.1% | LOX IMVI melanoma 47.5% | SK-MEL-28 melanoma 84.9% | SK-MEL-2 melanoma 77.2% | EKVX NSCLC 54% | UO-31 renal 37% | TK-10 renal 29.9% | CAKI-1 renal 57.1% | A498 renal 83.3% | CCRF-CEM leukemia 41.7% | MOLT-4 leukemia 28.8% | SR leukemia 51.8%

c1ccc(-c2nnc(Nc3nnc(-c4ccccc4)s3)s2)cc1
inactive: HT29 colon 106% | SNB-75 CNS 93.4% | SNB-19 CNS 111% | PC-3 prostate 97.7% | SK-MEL-5 melanoma 100% | UACC-62 melanoma 103% | SK-MEL-28 melanoma 112% | SN12C renal 102% | UO-31 renal 82.5% | TK-10 renal 142% | CAKI-1 renal 87.9% | A498 renal 92.1% | CCRF-CEM leukemia 95.5% | MOLT-4 leukemia 102% | SR leukemia 97.4%

COc1ccc2c(c1)C(=O)c1c-2c(OCCN(C)C)nc2cc(OC)ccc12
inactive: SNB-75 CNS 31.6% | PC-3 prostate 10.1% | SK-MEL-28 melanoma 29.7% | SK-MEL-2 melanoma 30.9% | EKVX NSCLC 20.6% | SN12C renal 22.6% | TK-10 renal 28.5% | A498 renal 38.4% | CCRF-CEM leukemia 13.7%
active: HT29 colon -43.6% | U251 CNS -68.7% | SK-MEL-5 melanoma -48.6% | UACC-62 melanoma 7.14% | LOX IMVI melanoma -89.2% | UO-31 renal -43.7% | ACHN renal -78.6% | CAKI-1 renal 9.1% | MOLT-4 leukemia -7.63% | SR leukemia -29.2%

O=[N+]([O-])c1ccc(N/N=C\c2ccccc2[N+](=O)[O-])nc1
inactive: HT29 colon 104% | SNB-75 CNS 103% | SNB-19 CNS 99.4% | PC-3 prostate 99.7% | SK-MEL-5 melanoma 105% | UACC-62 melanoma 96.7% | LOX IMVI melanoma 105% | SK-MEL-28 melanoma 110% | EKVX NSCLC 101% | SN12C renal 103% | UO-31 renal 97.8% | TK-10 renal 116% | CAKI-1 renal 83% | A498 renal 83.4% | CCRF-CEM leukemia 97.8% | MOLT-4 leukemia 93.5% | SR leukemia 92.4%

C[C@]12CC[C@@H]3c4ccc(O)c([N+](=O)[O-])c4CC[C@H]3[C@@H]1CC[C@@H]2NS(=O)(=O)c1cccc(Br)c1
active: UO-31 renal 3.61% | SR leukemia -12.1%
inactive: HT29 colon 68.1% | SNB-75 CNS 47.2% | SNB-19 CNS 50.6% | PC-3 prostate 15.9% | SK-MEL-5 melanoma 25.6% | UACC-62 melanoma 35.4% | SK-MEL-28 melanoma 49.6% | SN12C renal 21.4% | TK-10 renal 42.8% | ACHN renal 24.4% | CAKI-1 renal 17.8% | A498 renal 54.2% | MOLT-4 leukemia 18.2%

OC(c1cc(C(F)(F)F)nc2c(C(F)(F)F)cccc12)C1CCCCN1 (stereo not drawn)
active: HT29 colon -66.5%
inactive: SNB-75 CNS 33% | SNB-19 CNS 53.7% | PC-3 prostate 36.7% | SK-MEL-5 melanoma 61.3% | UACC-62 melanoma 76.6% | LOX IMVI melanoma 11.9% | SK-MEL-28 melanoma 72.1% | SK-MEL-2 melanoma 56.4% | EKVX NSCLC 76.4% | UO-31 renal 41.8% | CAKI-1 renal 48.4% | A498 renal 53% | MOLT-4 leukemia 19.7% | SR leukemia 12.7%

Cc1ccc(NC(=O)Nc2ccc(-c3cccnc3)cc2N2CCC(CO)CC2)cc1
inactive: SNB-75 CNS 15.3% | U251 CNS 11.3% | PC-3 prostate 51.8% | LOX IMVI melanoma 33.3% | SK-MEL-2 melanoma 33.7% | EKVX NSCLC 55.5% | SN12C renal 41% | UO-31 renal 81.2% | TK-10 renal 16.5% | ACHN renal 81.2% | CAKI-1 renal 42.2% | CCRF-CEM leukemia 34.7% | MOLT-4 leukemia 17.6% | SR leukemia 17.1%
active: HT29 colon 5.68% | SK-MEL-5 melanoma -46.1% | UACC-62 melanoma 4.73% | SK-MEL-28 melanoma 9.36% | A498 renal -36.2%

C=C(C[C@](O)(C(=O)/C=C/c1ccc(Cl)cc1)C(=O)OC)c1ccccc1
active: LOX IMVI melanoma -72.4%
inactive: HT29 colon 16.4% | SNB-75 CNS 75.7% | U251 CNS 28.6% | PC-3 prostate 65.4% | SK-MEL-5 melanoma 76% | UACC-62 melanoma 53.8% | SK-MEL-28 melanoma 95.4% | SK-MEL-2 melanoma 102% | EKVX NSCLC 82.8% | SN12C renal 74.8% | UO-31 renal 52.6% | TK-10 renal 64.6% | ACHN renal 72.2% | CAKI-1 renal 68.5% | A498 renal 97.1% | SR leukemia 23.3%

O=C(Cc1ccccn1)C(F)(F)C(F)(F)C(F)(F)F
inactive: HT29 colon 111% | SNB-75 CNS 93.6% | SNB-19 CNS 99.8% | PC-3 prostate 91.3% | SK-MEL-5 melanoma 110% | UACC-62 melanoma 102% | LOX IMVI melanoma 95.5% | SK-MEL-28 melanoma 105% | SK-MEL-2 melanoma 109% | EKVX NSCLC 130% | SN12C renal 95.2% | UO-31 renal 91.6% | TK-10 renal 117% | ACHN renal 111% | A498 renal 126% | CCRF-CEM leukemia 97.5% | MOLT-4 leukemia 97% | SR leukemia 97.9%

C[C@]12CC[C@@H]3c4ccc(O)c([N+](=O)[O-])c4CC[C@H]3[C@@H]1CC[C@@H]2NS(=O)(=O)c1ccc(C(F)(F)F)cc1
inactive: HT29 colon 48% | SNB-75 CNS 40.5% | SNB-19 CNS 48.7% | PC-3 prostate 24.2% | SK-MEL-5 melanoma 20.4% | UACC-62 melanoma 36.1% | SK-MEL-28 melanoma 43.5% | SN12C renal 17.8% | A498 renal 46.3% | CCRF-CEM leukemia 18.3%
active: UO-31 renal -90.1% | ACHN renal 3% | MOLT-4 leukemia 3.51% | SR leukemia -8.8%

CC(CCC(=O)O)(NC(=O)c1ccc([N+](=O)[O-])cc1)C(=O)O (stereo not drawn)
inactive: HT29 colon 109% | SNB-75 CNS 91.6% | U251 CNS 104% | PC-3 prostate 98.4% | SK-MEL-5 melanoma 101% | UACC-62 melanoma 109% | LOX IMVI melanoma 97.1% | SK-MEL-28 melanoma 107% | SK-MEL-2 melanoma 108% | EKVX NSCLC 114% | SN12C renal 107% | UO-31 renal 86.2% | TK-10 renal 106% | ACHN renal 125% | A498 renal 108% | MOLT-4 leukemia 93.6% | SR leukemia 95.7%

CCCCC(C#N)C(N)=O (stereo not drawn)
inactive: HT29 colon 101% | SNB-75 CNS 95.6% | SNB-19 CNS 107% | PC-3 prostate 88.2% | SK-MEL-5 melanoma 107% | UACC-62 melanoma 102% | LOX IMVI melanoma 98.4% | SK-MEL-28 melanoma 107% | EKVX NSCLC 132% | SN12C renal 101% | UO-31 renal 87.8% | TK-10 renal 107% | ACHN renal 110% | A498 renal 122% | CCRF-CEM leukemia 95.8% | MOLT-4 leukemia 90.2% | SR leukemia 93.8%

ClC1=C(Cl)C(Cl)=C(Cl)C1=Cc1ccc(Cl)cc1
active: HT29 colon -30.1% | LOX IMVI melanoma -85.5% | EKVX NSCLC -22.6% | UO-31 renal -56.9% | TK-10 renal 8.54% | CAKI-1 renal -63.5% | MOLT-4 leukemia 0.492% | SR leukemia -14.1%
inactive: SNB-75 CNS 97.5% | SNB-19 CNS 76.4% | SK-MEL-5 melanoma 100% | UACC-62 melanoma 58.6% | SK-MEL-28 melanoma 116% | SK-MEL-2 melanoma 99.7% | SN12C renal 47.2% | ACHN renal 29% | A498 renal 27.2%

O=C(Nc1ccc(Cl)cc1)Nc1ccc(Oc2nncc3ccccc23)cc1
active: HT29 colon 0.517% | SNB-75 CNS -3.13% | U251 CNS -31.1% | PC-3 prostate -29% | SK-MEL-5 melanoma -43.3% | UACC-62 melanoma -14.3% | LOX IMVI melanoma -77.3% | SK-MEL-28 melanoma -31.6% | SN12C renal -3.83% | UO-31 renal -51.6% | ACHN renal -15.1% | CCRF-CEM leukemia 8.7% | MOLT-4 leukemia 3.99% | SR leukemia 2.64%
inactive: SK-MEL-2 melanoma 12.4% | EKVX NSCLC 26.7% | TK-10 renal 27.5% | CAKI-1 renal 18.7% | A498 renal 24.5%

O=C(/C(=N/O)S(=O)(=O)c1ccccc1)c1cccs1
inactive: HT29 colon 107% | SNB-75 CNS 92.6% | SNB-19 CNS 100% | PC-3 prostate 97.7% | UACC-62 melanoma 104% | SK-MEL-28 melanoma 111% | SN12C renal 101% | UO-31 renal 96.8% | TK-10 renal 89.5% | ACHN renal 112% | CAKI-1 renal 103% | A498 renal 103% | MOLT-4 leukemia 104% | SR leukemia 85.9%

Nc1ccc(C2=NN(c3ccccc3)C(c3ccc(Cl)cc3)C2)cc1 (stereo not drawn)
active: SR leukemia 2.52%
inactive: HT29 colon 19.5% | SNB-75 CNS 72.8% | SNB-19 CNS 78.1% | PC-3 prostate 80.9% | UACC-62 melanoma 89.5% | SK-MEL-28 melanoma 105% | SN12C renal 76.9% | UO-31 renal 55.1% | TK-10 renal 74.2% | ACHN renal 82.1% | CAKI-1 renal 80.9% | A498 renal 74.7% | CCRF-CEM leukemia 64.2% | MOLT-4 leukemia 62.4%

CC[N+](C)(CC)CCCC(C)Nc1ccnc2cc(Cl)ccc12 (stereo not drawn)
inactive: HT29 colon 111% | SNB-75 CNS 99.8% | U251 CNS 98.8% | PC-3 prostate 98% | SK-MEL-5 melanoma 101% | UACC-62 melanoma 105% | LOX IMVI melanoma 99.7% | SK-MEL-2 melanoma 108% | EKVX NSCLC 109% | SN12C renal 109% | UO-31 renal 91.4% | TK-10 renal 124% | ACHN renal 114% | CAKI-1 renal 102% | A498 renal 100% | CCRF-CEM leukemia 103%

N#Cc1c(N)[nH]c(S)c1C#N
inactive: HT29 colon 99.9% | SNB-75 CNS 97.2% | U251 CNS 101% | PC-3 prostate 87.9% | SK-MEL-5 melanoma 96.9% | UACC-62 melanoma 94.9% | LOX IMVI melanoma 102% | SK-MEL-28 melanoma 113% | SK-MEL-2 melanoma 92% | SN12C renal 108% | UO-31 renal 88.2% | TK-10 renal 111% | CAKI-1 renal 98.5% | A498 renal 76.2% | CCRF-CEM leukemia 102% | MOLT-4 leukemia 108% | SR leukemia 97.8%
